# Bioassay records: PubChem BioAssay, National Center for Advancing Translational Sciences (NCATS)
# LASV entry inh = Lassa virus entry inhibition. Lassa virus pseudotype entry inhibition, cell reporter. Potency, µM (titrated, usually from 37.9 µM), without a hit: at the top dose activity change, negative = inhibition, hits mostly inhibitors. actives 1.2% (n = 300,000); calls by dose curve; tested in HEK293 cells; further: potency means the concentration at half of the fitted maximal effect; nearly all actives have a fitted effect of over 50% in size
# FMDV antiviral = foot and mouth disease virus antiviral activity; actives 1.2% (n = 410,000); AID 1159524; Potency, µM (highest dose often 57.9 µM), inactives show at the top dose activity change, negative = inhibition, most hits filed as inhibitors; FMDV antiviral cell-based qHTS; calls by dose curve; tested in HEK293T cells; further: read-out not given here; potency means the concentration at half of the fitted maximal effect; nearly all actives have a fitted effect of over 45% in size
# HCMV inh = human cytomegalovirus inhibition. HFF cells, HCMV-luciferase reporter, 72 h; stronger effect = lower value. activity change, negative = inhibition, % at 57.5 µM. actives 4.5% (n = 410,000); in the data active means activity change below about -60%; inconclusive means no clear call, values can overlap the other calls; inactive means above about -39%
#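 Human foreskin fibroblasts infected with luciferase-reporter HCMV at MOI 1 PFU/cell, compounds at two doses. Luciferase measured 72 h post infection; normalized to buffer-only basal and Salinomycin (10uM) controls.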
# MARV entry inh = inhibitors of Marburg virus binding or cell entry; Marburg virus pseudotyped entry inhibition, cell reporter; Potency, µM (highest dose often 37.8 µM), for inactives: top-dose activity change, negative = inhibition, hits mostly inhibitors; actives 1.8% (n = 300,000); AID 540276; calls by dose curve; tested in HEK293 cells; further: potency means the concentration at half of the fitted maximal effect
# Active calls of the source: *; ? = inconclusive; . = not tested or not shown; ! = not active in a repeat; [ ] = remark or other dose. An excerpt weighted towards active compounds, which were near 6.2% of everything screened. On the % scale 0 is the no-effect control and ±100 the full control effect.
SMILES,LASV entry inh,FMDV antiviral,HCMV inh,MARV entry inh
CCCn1c(N)c(N(CCOC)C(=O)CSCC(=O)Nc2cccc(C)c2)c(=O)[nH]c1=O,-11.4%[46.1 µM],0.9%,-12.0,-8.3%
CCc1nnc(NC(=O)c2ccc(-c3ccc(F)cc3)o2)s1,-3.5%[46.1 µM],-3.7%,2.3,11.5%[46.1 µM]
CC(Oc1ccc(F)cc1)C(=O)Nc1nc(-c2ccc(F)cc2)ns1 (stereo unspecified),1.6%[46.1 µM],-36.8%,-94.3*,8.5%[46.1 µM]
O=C(CN(c1cc(C(F)(F)F)ccc1Cl)S(=O)(=O)c1ccccc1)NCCc1ccccc1,-1.8%[46.1 µM],13.4%,-70.4*,-5.9%[46.1 µM]
CC1CN(S(=O)(=O)c2ccc(C(=O)Nc3ccc(S(=O)(=O)Nc4nccs4)cc3)cc2)CC(C)O1 (stereo unspecified),1.7%,-8.4%,-35.5,13.6%
c1ccc(-c2noc(-c3ccccc3-c3ccccc3)n2)cc1,10.1%,-1.9%,2.9,-21.7%[46.1 µM]
O=C(NC(=S)Nc1ccc(Br)c(Cl)c1)C1CC1,.,21.2%,-5.8,.
CCOC(=O)c1[nH]c(C)c(C(=O)OCc2ccccc2F)c1C,5.62µM*,3.6%,-19.2,?
Nn1c(SCc2cccc(Oc3ccccc3)c2)nnc1C(F)(F)F,0.4%,6.1%,-72.7*,?
CC12Cc3cnoc3C=C1CCC1C2CCC2(C)C1CCC2(C)O (stereo unspecified),?,35.5µM*,-33.8,-18.0%
C[C@]12CCC(=O)C=C1CC[C@@H]1[C@@H]2CC[C@@]2(C)[C@H]1CC[C@]2(C)O,.,?,-18.6,.
CCOC(=O)c1c(NC(=O)c2ccc(S(=O)(=O)N3CCC(C)CC3)cc2)sc2c1CCN(CC)C2,-1.4%[46.1 µM],-7.4%,-81.8*,.
CC(=O)Nc1ccc(NC(=O)c2cc([N+](=O)[O-])cc([N+](=O)[O-])c2)cc1,-0.6%[46.1 µM],-11.0%,-29.2,4.6%[46.1 µM]
COc1ccc(S(=O)(=O)Nc2cc3c(C(C)=O)c(C)oc3c3ccccc23)cc1,?,0.2%,-76.0*,?
CCN(CC)CCN(Cc1cc2cc3c(cc2[nH]c1=O)OCO3)C(=S)NCCCN(C)C,.,-13.9%,-16.4,.
CCC(=O)NC(c1ccccc1Cl)c1c(O)ccc2ccccc12 (stereo unspecified),-13.7%,0.0%,?,?
c1ccc([C@H]2NCCc3c2[nH]c2ccccc32)cc1,.,.,.,22.5%[14.2 µM]
CCN1CCCC1CNC(=O)c1csc2c1CCCC2 (stereo unspecified),-14.0%,.,52.6,23.1µM*
COc1ccc(NC(=O)C2CCN(S(=O)(=O)c3ccc4c(c3)NC(=O)C(C)S4)CC2)cc1 (stereo unspecified),-11.1%[46.1 µM],0.0%,?,?
Cc1cc([N+](=O)[O-])nn1CC(=O)N1CCOCC1,18.5%,-6.1%,-13.1,12.5%[46.1 µM]
COC(=O)/C=C/c1sc2nc(C)cc(C)c2c1N=CN(C)C,2.6%,4.7%,-67.5*,?
Cc1ccc(NC(=O)C2C(=O)N(CCO)C3(C)CC2c2ccccc2O3)cc1 (stereo unspecified),?,45.1%,25.7,13.6%
O=C(NNC(=O)c1ccc2ccccc2c1)Nc1ccc(F)cc1,.,24.1%,-0.4,.
COc1ccc(C(=O)N2CCc3cc(OC)c(OC)cc3C2c2ccc(OC)c(OC)c2)cc1 (stereo unspecified),5.01µM*,-10.1%,42.5,?
CC(=O)Nc1ccc(NC(=O)Cn2nc(C(=O)Nc3ccc(C)cc3)ccc2=O)cc1,-0.2%[46.1 µM],5.1%,0.3,.
SMILES,LASV entry inh,FMDV antiviral,HCMV inh,MARV entry inh
CCC(C)(C)C1CCC2(CC1)NC(=O)N(CC(=O)NCCCc1ccccc1)C2=O (stereo unspecified),.,?,-13.2,.
CC(=O)c1ccccc1-c1csc2ncnc(Sc3nnnn3C)c12,.,-16.5%,?,.
O=C(NCCc1nc2ccccc2[nH]1)c1cccc(Br)c1,2.5%,-24.4%,-70.0*,0.8%[46.1 µM]
Cn1c(SCC(=O)c2ccc3c(c2)NC(=O)CO3)nc2ccccc21,2.7%[46.1 µM],31.4%,47.6,21.3%[46.1 µM]
Oc1ccccc1C=NNC(=S)NC1CC2C=CC1C2 (stereo unspecified),.,58.4%,-70.6*,.
C=C(C(=O)c1ccccc1)C(c1ccccc1)C(C)C(=O)c1ccccc1 (stereo unspecified),?,?,-88.8*,?
COc1ccc(NC(=O)C2CCCN(c3ncnc4onc(C)c34)C2)cc1OC (stereo unspecified),7.2%[46.1 µM],?,-13.6,.
c1ccc(C2CC(c3ccccc3)n3ncnc3N2)cc1 (stereo unspecified),-15.2%,.,-16.6,9.5%
Nc1ncnc(Sc2ccc(Cl)cc2)c1[N+](=O)[O-],?,?,11.2,?
Cc1c(NC(=O)C2CCCCC2)cc(C(=O)N2CCOCC2)cc1[N+](=O)[O-],-17.6%[46.1 µM],-4.5%,?,1.6%[46.1 µM]
O=C(NC(=S)NC1CCSC1=O)c1cccc([N+](=O)[O-])c1 (stereo unspecified),.,-6.8%,-33.6,.
CCCC(C)C1(CC)C(=O)NC(=Nc2ccc(OC)cc2)NC1=O (stereo unspecified),18.4%,-20.5%,-60.1*,2.1%
Clc1ccc(-c2nnc(NC3=NCCCCC3)o2)cc1,?,-87.2%,?,1.64µM*
C[C@@]12C(=O)OC(=O)[C@@]1(C)[C@H]1CC[C@@H]2O1,.,.,.,3.26µM*
CCOc1cc(C(=O)O)cc(Cl)c1OC,10.9%,0.0%,-0.5,1.2%
CCN(CC)C(=O)CN1C(=O)/C(=C/c2ccccc2)SC1=S,.,-12.9%,-63.1*,.
Cc1ccc(-n2c(/C=C/c3ccc(Br)s3)nc3ccccc3c2=O)cc1C,?,-26.2%,-64.8*,.
CC(C)N1CCc2c(sc(NC(=O)c3ccc(S(=O)(=O)N4CCOCC4)cc3)c2C#N)C1,.,-10.6%,.,3.8%
O=C(/C=C/c1ccc(Cl)cc1)N1CCN(c2ccc([N+](=O)[O-])c(N3CCOCC3)c2)CC1,-0.2%,14.1µM*,-38.4,-9.9%
Cc1ccccc1-n1c(/C=C/c2ccc(O)cc2)nc2ccccc2c1=O,?,-11.2%,-91.6*,.
O=c1ccc(-c2ccc(S(=O)(=O)NCC3CCN(Cc4cccc(F)c4)CC3)s2)n[nH]1,.,1.4%,0.0,.
O=C(O)CCCc1ccc(N(CCCl)CCCl)cc1,-28.5%,-4.2%,0.8,3.16µM*!
CN(C)c1ccc(-c2noc(-c3ccccc3O)n2)cc1,5.8µM*,-22.8%,55.0,?
C=C(C)CNC(=S)NNC(=O)CCn1c2ccc(Cl)cc2c2cc(Cl)ccc21,?,-27.1%,-82.5*,-14.9%
O=S(=O)(Nc1nccs1)c1cnc(Cl)c(Br)c1,-2.3%,49.7%,-100.6*,-1.8%
CCOC(=O)c1ccc(NC(=O)CCOc2ccc(OC)cc2)cc1,-24.2%,-2.2%,3.5,-5.5%
O=C1NC(=O)C(=Cc2ccc(SC3CCCCC3)o2)C(=O)N1,-27.9%,17.8µM*,172.4,15.5%
